# Results taken from PubChem BioAssay (NCATS).
# Values without a mark were called inactive. Results filed as inconclusive are left out. Active and inactive are the calls of the source. Unless noted, the call rests on the fitted dose curve; in most records, active means well fitted curve in the direction sought with a large enough effect; inconclusive means small, poorly fitted or top-dose-only effect, or another doubt; inactive means no such curve, though single readings can be large; an effect the other way counts as inactive or inconclusive.
# Tests used:
# [1] = target: Lysosomal acid glucosylceramidase (Homo sapiens) (UniProt P04062); test: Glucocerebrosidase-p2 (AID 348; in the data active means potency below about 10 µM; further: potency means the concentration at half of the fitted maximal effect); settings: purified GBA, blue fluorogenic substrate, 40 min
# Outline: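 Compounds titrated from 0.6 nM upwards against 0.2 nM enzyme in pH 5.9 citric acid/KH2PO4, taurocholate, tween-20; blue fluorogenic substrate 80 uM, 40 min room temperature, stopped and read Ex 365/Em 440 for AC50.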
# [2] = AP1 Signaling Pathway (AID 357; active means well fitted curve in either direction with a large enough effect, not every such curve was filed as active;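 further: ME-180 reporter cells stimulated with EGF at its EC50 level; on the % scale 0 is the no-effect control and ±100 the full control effect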); settings: ME-180 AP-1-bla reporter, EGF-induced, beta-lactamase ratio, 5 h; at 7.69 µM (top of the series) unless noted
# Outline: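 Modulation of EGF-driven AP-1 transcription was assessed with a beta-lactamase reporter in ME-180 cells. Compound and EC50 EGF were co-incubated 5 hours at 37 °C before 2.5-hour CCF4 loading at room temperature and dual-emission reading.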
# [3] = target: Cytochrome P450 1A2 (Homo sapiens) (UniProt P05177); test: p450-cyp1a2 (AID 410; calls by dose curve; further: potency means the concentration at half of the fitted maximal effect;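 on activity change, negative = inhibition: -100% = full effect of reference inhibitor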); settings: recombinant CYP1A2, luciferin-ME demethylation, luminescence; series mostly up to 57 µM
# Outline: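 Luminescent readout of luciferin formed from Luciferin-ME by human CYP1A2; data normalized against complete inhibition by 57 uM furafylline. Enzyme 20nM, substrate 100uM at Km, 100mM KPO4 buffer, 60 min reaction at room temperature.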
# [4] = NFAT Signaling Pathway (AID 444; active means well fitted curve in either direction with a large enough effect, not every such curve was filed as active;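 further: carbachol stimulus at about its EC50 of 1 µM final; on the % scale 0 is the no-effect control and ±100 the full control effect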); settings: Jurkat NFAT-bla M1, carbachol, beta-lactamase ratio, 5 h; at 7.69 µM (top of the series) unless noted
# Outline: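 Jurkat cells carrying an NFAT-driven β-lactamase reporter and co-transfected muscarinic M1 receptor were treated with compound plus carbachol (1 uM final, an EC50 level) for 5 h at 37 °C. CCF4 loading followed for 1 h at RT; 460/530 nm ratio gave %activity.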
# [5] = Stat Signaling Pathway (AID 446; active means well fitted curve in either direction with a large enough effect, not every such curve was filed as active;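 further: ME-180 cervical cancer cells given 40 pM IL-6 alongside compound; SIE-controlled beta-lactamase reporter measured as 460/530 nm FRET emission ratio; on the % scale 0 is the no-effect control and ±100 the full control effect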); settings: ME-180 SIE beta-lactamase reporter, IL-6 stimulated, 5 h; at 7.69 µM (top of the series) unless noted
# Outline: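 IL-6/STAT signaling read in ME-180 cells via an SIE beta-lactamase reporter. Stimulus was 40 pM IL-6 (its AC50) for 5 hrs, so both activation and inhibition register.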
# [6] = target: Glucocorticoid receptor (Homo sapiens) (UniProt P04150); test: GR-GFP Redistribution (AID 450;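 active means compounds whose dose series gives a full or clear partial fitted curve of increased nuclear translocation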; further: potency means the concentration at half of the fitted maximal effect); settings: U2OS GR-GFP nuclear translocation, laser cytometry, 2 h
# [7] = target: Glucocorticoid receptor (Homo sapiens) (UniProt P04150); test: GR-EFC Redistribution (AID 451; calls by dose curve; further: potency means the concentration at half of the fitted maximal effect); settings: CHO-K1 GR-EFC translocation, beta-gal luminescence, 2 h
# Outline: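 CHO-K1 cells stably expressing nuclear-localized β-gal enzyme acceptor and GR fused C-terminally to the enzyme donor fragment; ligand-driven nuclear translocation restores β-gal by complementation. Compounds titrated up to 46 uM final, 2 h at 37 °C; luminescence read.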
# [8] = target: Mitogen-activated protein kinase 10 (Mus musculus) (UniProt Q61831); test: JNK3 AlphaScreen Assay (AID 530; active means well fitted curve in either direction with a large enough effect, not every such curve was filed as active;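 further: kinase came from lysate of stimulated human HepG2 cells; signal reports phosphorylation of biotinylated GST-cJun 1-79 at Ser73 with 10 µM ATP; on the % scale 0 is the no-effect control and ±100 the full control effect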); settings: JNK3 lysate, c-Jun phosphorylation; series mostly up to 57.1 µM
# Outline: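 Inhibitors reduce antibody binding to phosphorylated biotin-cJun, lowering AlphaScreen luminescence. Lysates from HepG2 cells pre-activated by IL-1beta plus TNF-alpha supplied JNK3; compounds were titrated.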
# [9] = target: 3',5'-cyclic-AMP phosphodiesterase 4B (Homo sapiens) (UniProt Q07343); test: qHTS Assay for Inhibitors of PDE-IV (AID 607; active means well fitted activation curve with a large enough effect in the main read-out, with a control signal flat, not every such curve was filed as active; further: % of control where 0% means no effect); settings: HEK293 ACTOne CNG channel cells, membrane potential fluorescence; series mostly up to 22.9 µM
# Outline: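 Live HEK293 cells with a modified cyclic nucleotide-gated (CNG) channel report intracellular cAMP via membrane-potential dye fluorescence (ex 535/em 590 nm). Endogenous PDE-IV was targeted. Compounds were tested at up to 22.9 uM final; RO 20-1724 100 uM served as control.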
# [10] = target: Cytochrome P450 3A4 (Homo sapiens) (UniProt P08684); test: qHTS Assay for Activators of Cytochrome P450 3A4 (AID 885); settings: recombinant CYP3A4, Luciferin-PPXE luminescence, 60 min; series mostly up to 57.1 µM; further: nearly all actives have a fitted effect of over 65% in size
# Outline: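 Quantitative HTS format: compounds preincubated with 20nM human CYP3A4 and Luciferin-PPXE substrate at KM, reaction started by NADPH regeneration, stopped after 60 min, luciferase luminescence read 20 min later.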
# [11] = target: Ubiquitin carboxyl-terminal hydrolase 1 (Homo sapiens) (UniProt O94782); test: Inhibitors of USP1/UAF1: Pilot qHTS (AID 504865); settings: purified USP1/UAF1, Ub-rhodamine cleavage fluorescence; series mostly up to 54.9 µM; further: nearly all actives have a fitted effect of over 35% in size; further: potency means the concentration at half of the fitted maximal effect
# Outline: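 Enzyme-free wells gave the negative control, while test wells held 1nM USP1/UAF1 preincubated with compound for 15 min at room temperature. Ub-Rho at 150nM final started the reaction, and fluorescence at 480/540 nm was recorded kinetically.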
# [12] = Primary qHTS for small molecule stabilizers of the endoplasmic reticulum resident proteome: Secreted ER Calcium Modulated Protein (SERCaMP) assay (AID 1508630); settings: SH-SY5Y GLuc-SERCaMP (Gaussia luciferase released on ER calcium loss) secretion, thapsigargin, luminescence; series mostly up to 38.4 µM; further: on the % scale 0 is the no-effect control and ±100 the full control effect
# Outline: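 GLuc-SERCaMP-expressing SH-SY5Y cells, pretreated 16 h with compound, are challenged with thapsigargin to empty ER calcium stores; after 4 h, coelenterazine is added directly to the medium and luminescence is imaged.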
# [13] = target: Cytochrome P450 3A4 (Homo sapiens) (UniProt P08684); test: qHTS Assay for Inhibitors and Substrates of Cytochrome P450 3A4 (AID 884); settings: recombinant CYP3A4, Luciferin-PPXE luminescence; series mostly up to 57.1 µM; further: potency means the concentration at half of the fitted maximal effect; nearly all actives have a fitted effect of over 50% in size
# Outline: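 20 nM human CYP3A4 with 25 uM Luciferin-PPXE (at KM) in 200 mM KPO4, preincubated 10 min with compound; NADPH regeneration started a 60 min RT reaction. Luciferin detected by luminescence, normalized to 57 uM ketoconazole as full inhibition.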
# [14] = target: Cytochrome P450 2C19 (Homo sapiens) (UniProt P33261); test: qHTS Assay for Inhibitors and Substrates of Cytochrome P450 2C19 (AID 899); settings: recombinant CYP2C19, luciferin-H EGE luminescence; series mostly up to 57.1 µM; further: potency means the concentration at half of the fitted maximal effect; nearly all actives have a fitted effect of over 60% in size
# Outline: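 In 50mM KPO4, the reaction held 5nM enzyme and KM-level (10uM) Luciferin-H EGE; it ran 60 min at 37C after NADPH regeneration and a 10 min compound preincubation. Luminescence values were scaled to 57uM ketoconazole as complete inhibition.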
# [15] = qHTS Assay for Identification of Small Molecule Agonists for Hypoxia Response Element Signaling Pathway (AID 914; active means well fitted activation curve with a large enough effect in the signal ratio, with a control signal flat, not every such curve was filed as active; the % refers to the signal ratio; further: % of control where 0% means no effect); settings: ME-180 (cervical carcinoma) HRE-bla reporter, beta-lactamase ratio, CoCl2, 17 h; activation: active compounds read high
# Outline: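 qHTS titration; ME-180 HRE-bla cells; EC50 CoCl2 co-treatment, 17 h at 37 degrees Celsius; CCF4 dye, ex 405nm, em 460nm and 530nm; %Activity from ratio; AC50.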
# [16] = target: Dual specificity protein kinase CLK4 (Homo sapiens) (UniProt Q9HAZ1); test: qHTS Assay for Inhibitors of CDC-like Kinase 4 (ADP-FP Assay) (AID 1795); settings: Transcreener ADP fluorescence polarization; series mostly up to 50 µM;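 further: recombinant human CLK4 phosphorylating RS repeat peptide at 1 µM ATP; on the % scale 0 is the no-effect control and ±100 the full control effect; nearly all actives have a fitted effect of over 60% in size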
# Outline: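 Kinase activity was followed as ADP output, converted from fluorescence polarization with a calibration curve. Reactions ran one hour at low ATP (1 uM) with RS peptide substrate.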
# [17] = Confirmation and Secondary Assay for Modulators of Hemoglobin Beta Chain Splicing at IVS2 654 locus (AID 910); settings: HeLa EGFP-654 splicing reporter, GFP fluorescence, 48 h; series mostly up to 38.3 µM;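 further: per-well total GFP intensity by laser scanning cytometry after 2-day treatment; % of control where 0% means no effect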
# Outline: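 HeLa cells stably carrying EGFP interrupted by mutant beta-globin IVS2-654 intron (CMV-driven) were treated with compound for 2 days at 37C; corrected splicing was scored as total peak GFP intensity per well (488 nm excitation, 500-520 nm emission).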
# [18] = Confirmation and Secondary Assay for Modulators of Hemoglobin Beta Chain Splicing at IVS2 705 locus (AID 930); settings: HeLa EGFP-705 splicing reporter, GFP fluorescence, 48 h; series mostly up to 38.3 µM;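 further: HeLa cells stably expressing the EGFP-705 splicing reporter; GFP fluorescence per well restored by corrected splicing of the IVS2-705 intron in EGFP; % of control where 0% means no effect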
# Outline: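 Secondary splice-site specificity test uses HeLa expressing CMV-driven EGFP interrupted by IVS2-705; cells were treated 2 days at 37C with 500 nM antisense PNA as positive control.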
# [19] = target: Cytochrome P450 2D6 (Homo sapiens) (UniProt P10635); test: qHTS Assay for Inhibitors and Substrates of Cytochrome P450 2D6 (AID 891); settings: recombinant CYP2D6, luciferin-ME EGE luminescence; series mostly up to 57.1 µM; further: potency means the concentration at half of the fitted maximal effect; nearly all actives have a fitted effect of over 60% in size
# Outline: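 Human CYP2D6 (5 nM) with 30 uM Luciferin-ME EGE (at Km) in 100 mM KPO4, compound preincubated 10 min, then NADPH regeneration system for 60 min at room temperature. Luciferin read by luminescence; normalized to 1.43 uM quinidine.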
# Sequence of Dual specificity protein kinase CLK4 (Homo sapiens) (Q9HAZ1 whole entry, looked up): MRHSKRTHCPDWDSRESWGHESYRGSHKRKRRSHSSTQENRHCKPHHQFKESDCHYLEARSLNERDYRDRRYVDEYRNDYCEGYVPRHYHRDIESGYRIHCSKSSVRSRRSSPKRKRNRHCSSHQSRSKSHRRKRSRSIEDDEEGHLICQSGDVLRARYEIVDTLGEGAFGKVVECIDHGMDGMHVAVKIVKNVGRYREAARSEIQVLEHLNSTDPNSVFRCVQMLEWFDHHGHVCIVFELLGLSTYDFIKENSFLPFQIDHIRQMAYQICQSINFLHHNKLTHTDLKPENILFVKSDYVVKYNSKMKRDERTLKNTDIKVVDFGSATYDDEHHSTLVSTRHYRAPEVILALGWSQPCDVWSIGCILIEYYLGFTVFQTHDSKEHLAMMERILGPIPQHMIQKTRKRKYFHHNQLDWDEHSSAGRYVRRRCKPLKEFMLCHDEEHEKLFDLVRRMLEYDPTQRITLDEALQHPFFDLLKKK
# Sequence of Cytochrome P450 3A4 (Homo sapiens) (P08684 whole entry, looked up): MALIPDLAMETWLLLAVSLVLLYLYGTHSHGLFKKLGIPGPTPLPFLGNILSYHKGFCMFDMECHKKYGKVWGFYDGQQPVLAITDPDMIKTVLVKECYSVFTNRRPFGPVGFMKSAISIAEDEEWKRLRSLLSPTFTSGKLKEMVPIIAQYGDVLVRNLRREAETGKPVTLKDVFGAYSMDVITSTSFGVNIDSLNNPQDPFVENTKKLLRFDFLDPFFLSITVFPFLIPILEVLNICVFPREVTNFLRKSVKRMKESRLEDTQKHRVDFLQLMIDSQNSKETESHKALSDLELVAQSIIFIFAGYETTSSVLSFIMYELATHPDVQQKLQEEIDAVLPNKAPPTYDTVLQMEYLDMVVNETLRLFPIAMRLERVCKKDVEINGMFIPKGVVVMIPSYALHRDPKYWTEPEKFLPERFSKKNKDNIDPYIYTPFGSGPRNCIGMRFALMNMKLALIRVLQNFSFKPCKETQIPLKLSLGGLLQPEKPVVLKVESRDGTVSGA
# Sequence of 3',5'-cyclic-AMP phosphodiesterase 4B (Homo sapiens) (Q07343 whole entry, looked up): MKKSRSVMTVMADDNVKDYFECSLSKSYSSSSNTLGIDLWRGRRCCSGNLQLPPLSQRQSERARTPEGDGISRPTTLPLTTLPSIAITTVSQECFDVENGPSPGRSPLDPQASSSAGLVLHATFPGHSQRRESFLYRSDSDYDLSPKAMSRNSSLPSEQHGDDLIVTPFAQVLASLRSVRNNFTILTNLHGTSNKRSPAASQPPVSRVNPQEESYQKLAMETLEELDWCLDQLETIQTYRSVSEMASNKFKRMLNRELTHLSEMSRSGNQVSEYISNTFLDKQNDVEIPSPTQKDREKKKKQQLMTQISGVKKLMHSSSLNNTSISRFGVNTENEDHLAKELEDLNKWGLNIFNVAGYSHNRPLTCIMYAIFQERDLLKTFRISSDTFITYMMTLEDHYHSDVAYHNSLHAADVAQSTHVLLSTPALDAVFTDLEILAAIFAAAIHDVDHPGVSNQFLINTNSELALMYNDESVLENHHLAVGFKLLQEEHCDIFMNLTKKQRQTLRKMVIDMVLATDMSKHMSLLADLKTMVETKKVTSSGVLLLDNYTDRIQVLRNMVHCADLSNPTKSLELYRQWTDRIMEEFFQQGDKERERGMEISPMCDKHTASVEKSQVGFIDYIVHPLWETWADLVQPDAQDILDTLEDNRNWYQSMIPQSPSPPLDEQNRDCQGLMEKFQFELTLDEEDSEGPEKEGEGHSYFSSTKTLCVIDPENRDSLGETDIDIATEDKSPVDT
# Sequence of Glucocorticoid receptor (Homo sapiens) (P04150 whole entry, looked up, the tested form may be a part): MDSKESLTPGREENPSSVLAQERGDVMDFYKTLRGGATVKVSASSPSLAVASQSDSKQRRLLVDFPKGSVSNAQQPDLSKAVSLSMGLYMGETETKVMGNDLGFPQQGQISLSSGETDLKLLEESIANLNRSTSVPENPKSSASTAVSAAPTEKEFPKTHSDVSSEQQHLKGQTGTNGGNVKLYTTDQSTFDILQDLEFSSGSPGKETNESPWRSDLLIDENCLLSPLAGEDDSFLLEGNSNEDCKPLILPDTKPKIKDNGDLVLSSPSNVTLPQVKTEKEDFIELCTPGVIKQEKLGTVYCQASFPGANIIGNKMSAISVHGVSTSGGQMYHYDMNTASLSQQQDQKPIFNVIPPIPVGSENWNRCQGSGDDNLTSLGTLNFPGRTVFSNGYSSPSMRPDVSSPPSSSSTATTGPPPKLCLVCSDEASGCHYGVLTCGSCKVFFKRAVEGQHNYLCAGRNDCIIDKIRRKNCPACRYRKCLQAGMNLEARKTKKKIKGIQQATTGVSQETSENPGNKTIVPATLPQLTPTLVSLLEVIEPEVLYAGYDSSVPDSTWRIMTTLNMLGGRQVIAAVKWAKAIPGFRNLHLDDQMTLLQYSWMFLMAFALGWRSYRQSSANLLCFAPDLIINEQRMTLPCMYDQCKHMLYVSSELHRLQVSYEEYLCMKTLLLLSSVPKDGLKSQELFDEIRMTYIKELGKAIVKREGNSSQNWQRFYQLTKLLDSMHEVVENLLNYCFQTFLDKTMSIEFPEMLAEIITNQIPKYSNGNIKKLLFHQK
# Sequence of Cytochrome P450 1A2 (Homo sapiens) (P05177 whole entry, looked up): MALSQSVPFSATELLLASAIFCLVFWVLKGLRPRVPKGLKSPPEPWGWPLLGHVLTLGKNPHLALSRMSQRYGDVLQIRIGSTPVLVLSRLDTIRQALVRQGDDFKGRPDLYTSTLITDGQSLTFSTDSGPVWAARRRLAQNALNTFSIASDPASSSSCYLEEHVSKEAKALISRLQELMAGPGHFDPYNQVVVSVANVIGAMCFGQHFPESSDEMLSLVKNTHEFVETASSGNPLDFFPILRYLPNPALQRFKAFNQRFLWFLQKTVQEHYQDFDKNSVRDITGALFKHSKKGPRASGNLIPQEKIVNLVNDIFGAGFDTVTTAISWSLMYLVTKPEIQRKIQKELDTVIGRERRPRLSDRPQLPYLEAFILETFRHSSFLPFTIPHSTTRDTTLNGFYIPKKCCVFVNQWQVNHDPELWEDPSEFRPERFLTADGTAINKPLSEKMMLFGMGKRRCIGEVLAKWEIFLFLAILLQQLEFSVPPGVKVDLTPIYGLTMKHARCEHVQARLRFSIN
# Sequence of Lysosomal acid glucosylceramidase (Homo sapiens) (P04062 whole entry, looked up): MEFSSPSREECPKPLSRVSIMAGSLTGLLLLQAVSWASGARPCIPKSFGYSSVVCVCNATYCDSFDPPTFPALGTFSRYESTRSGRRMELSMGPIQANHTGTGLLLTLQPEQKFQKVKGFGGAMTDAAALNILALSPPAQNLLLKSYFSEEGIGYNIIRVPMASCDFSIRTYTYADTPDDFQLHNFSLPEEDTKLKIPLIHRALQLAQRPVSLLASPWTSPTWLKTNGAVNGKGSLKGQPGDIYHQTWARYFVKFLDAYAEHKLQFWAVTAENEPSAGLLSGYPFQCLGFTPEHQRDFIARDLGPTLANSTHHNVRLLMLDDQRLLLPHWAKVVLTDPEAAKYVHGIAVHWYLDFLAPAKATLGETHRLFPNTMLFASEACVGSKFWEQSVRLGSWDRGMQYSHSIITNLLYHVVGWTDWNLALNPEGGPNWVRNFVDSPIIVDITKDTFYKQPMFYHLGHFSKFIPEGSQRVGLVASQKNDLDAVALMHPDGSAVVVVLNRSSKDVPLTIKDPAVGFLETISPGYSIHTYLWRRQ
# Sequence of Cytochrome P450 2C19 (Homo sapiens) (P33261 whole entry, looked up): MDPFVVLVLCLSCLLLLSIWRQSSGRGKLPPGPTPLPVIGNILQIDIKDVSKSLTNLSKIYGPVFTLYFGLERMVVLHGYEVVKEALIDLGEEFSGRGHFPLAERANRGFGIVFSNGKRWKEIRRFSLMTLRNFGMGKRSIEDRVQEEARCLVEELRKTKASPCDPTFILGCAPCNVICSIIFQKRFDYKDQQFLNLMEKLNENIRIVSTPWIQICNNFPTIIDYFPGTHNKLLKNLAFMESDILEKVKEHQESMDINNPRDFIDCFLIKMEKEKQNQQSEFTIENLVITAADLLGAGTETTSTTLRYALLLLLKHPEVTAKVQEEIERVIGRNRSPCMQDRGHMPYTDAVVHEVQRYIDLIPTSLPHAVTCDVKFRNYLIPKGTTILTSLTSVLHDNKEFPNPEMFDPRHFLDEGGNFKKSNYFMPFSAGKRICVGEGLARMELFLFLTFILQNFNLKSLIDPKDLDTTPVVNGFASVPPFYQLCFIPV
# Sequence of Ubiquitin carboxyl-terminal hydrolase 1 (Homo sapiens) (O94782 whole entry, looked up): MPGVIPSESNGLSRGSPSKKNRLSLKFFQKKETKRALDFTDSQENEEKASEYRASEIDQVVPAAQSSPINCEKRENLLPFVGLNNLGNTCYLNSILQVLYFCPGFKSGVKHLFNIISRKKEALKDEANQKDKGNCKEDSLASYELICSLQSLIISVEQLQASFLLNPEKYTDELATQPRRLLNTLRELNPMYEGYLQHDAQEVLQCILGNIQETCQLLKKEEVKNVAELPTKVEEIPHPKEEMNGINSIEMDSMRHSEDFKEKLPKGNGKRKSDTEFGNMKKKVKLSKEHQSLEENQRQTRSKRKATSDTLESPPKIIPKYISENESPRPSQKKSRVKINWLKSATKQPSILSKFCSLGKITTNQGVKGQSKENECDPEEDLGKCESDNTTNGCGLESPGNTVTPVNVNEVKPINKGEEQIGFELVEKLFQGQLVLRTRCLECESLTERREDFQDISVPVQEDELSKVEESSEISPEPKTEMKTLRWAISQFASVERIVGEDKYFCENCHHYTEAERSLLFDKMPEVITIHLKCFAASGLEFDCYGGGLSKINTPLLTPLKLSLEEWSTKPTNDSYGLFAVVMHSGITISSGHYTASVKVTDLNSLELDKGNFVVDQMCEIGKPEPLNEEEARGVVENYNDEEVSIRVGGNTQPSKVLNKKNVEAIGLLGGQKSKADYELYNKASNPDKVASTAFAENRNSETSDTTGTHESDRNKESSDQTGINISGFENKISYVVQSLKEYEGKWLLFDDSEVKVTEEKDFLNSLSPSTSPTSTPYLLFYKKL
SMILES,Potency [1] [µM],"activity change, negative = inhibition [2] [%]",Potency [3],"activity change, negative = inhibition [4] [%]","activity, negative = inhibition [5] [%]",Potency [6] [µM],Potency [7] [µM],Potency [8],Potency [9],Potency [10],Potency [11],outcome [12],Potency [13],Potency [14],activation [15] [%],Potency [16],Potency [17],outcome [18],Potency [19]
CC(=O)NCCNc1nc(-c2ccc3c(c2)OCO3)nc2ccccc12,> 11.4,-7.08,2.51 µM (active),5.61,4.37,> 46,> 46,inactive,inactive,inactive,inactive,inactive,,,,,,,
O=c1c(-c2ccccc2)nc2cncnc2n1Cc1ccccc1Cl,> 11.4,1.43,2 µM (active),-6.41,5.03,> 9.22,> 46,inactive,,,,inactive,,,,,,,
COc1ccccc1-c1nccc(NCc2cccnc2)n1,> 11.4,5.53,0.2 µM (active),1.48,0.0574,> 46,> 46,,inactive,inactive,inactive,inactive,2.51 µM (active),3.98 µM (active),4.59,,,,
NC[C@@H]1O[C@H](O[C@H]2[C@H](O)[C@H](O[C@H]3[C@@H](O)[C@H](N)C[C@H](N)[C@H]3O[C@H]3O[C@H](CN)[C@H](O)[C@H](O)[C@H]3N)O[C@@H]2CO)[C@@H](N)[C@@H](O)[C@@H]1O,,,,,,,,,,,,inactive,,,,,,,
COc1ccccc1CNc1ncncc1-c1cccc(NS(C)(=O)=O)c1,,-18.5,,22.3,-7.42,> 46,> 46,inactive,inactive,,inactive,inactive,0.251 µM (active),,,inactive,,,
COCCn1c(=O)c(-c2cccc(C#N)c2)nc2cnc(Nc3ccccc3)nc21,> 11.4,-6.21,2.51 µM (active),3.3,-15.6,> 9.22,> 46,inactive,inactive,,inactive,inactive,,,,,,,
CN(C)Cc1ccccc1-c1nccc(NC2CC2)n1,> 11.4,-4.26,1.58 µM (active),1.25,5.09,> 46,> 46,inactive,inactive,inactive,inactive,inactive,,,,,inactive,inactive,
O=c1c(-c2ccc(F)cc2)nc2cncnc2n1C1CC1,> 11.4,-6.77,0.158 µM (active),2.7,-6.49,> 9.22,> 46,inactive,,,,inactive,,,,,,,
O=c1c(-c2cccs2)nc2cncnc2n1-c1ccccc1,,-11.2,12.6 µM (active),-9.03,-0.182,> 9.22,> 46,inactive,,inactive,inactive,inactive,,6.31 µM (active),,inactive,,,
CN(Cc1ccco1)c1ccnc(-c2cccnc2)n1,> 11.4,16.2,0.794 µM (active),-13.4,17.8,> 46,> 46,inactive,inactive,inactive,inactive,inactive,,6.31 µM (active),,,,,7.94 µM (active)
CN(C)C(=O)c1ccc(-c2nc(N(C)Cc3ccco3)c3ccccc3n2)cc1,> 11.4,-14.5,7.94 µM (active),18.1,3.3,> 46,> 46,inactive,,,inactive,inactive,,,,,inactive,inactive,
N#Cc1cccc(-c2cc(-n3ccnc3)ncn2)c1,> 11.4,0.101,0.126 µM (active),4.55,10.7,> 46,> 46,inactive,inactive,inactive,inactive,inactive,0.398 µM (active),0.158 µM (active),,,inactive,inactive,
COc1cccc(-c2nc(NCc3cnc(C)cn3)c3ccccc3n2)c1,> 11.4,-17.2,0.398 µM (active),20.9,-10.4,> 46,> 46,inactive,,inactive,inactive,inactive,2.51 µM (active),,6.27,,inactive,inactive,
N#Cc1cccc(-c2nc(NCc3ccccc3)c3ccccc3n2)c1,> 11.4,-14.6,0.398 µM (active),-13.5,-8.06,> 46,> 46,inactive,,inactive,15.8 µM (active),inactive,,6.31 µM (active),,,,,
CCC(=O)O[C@@H]1CC(=O)O[C@H](C)C/C=C/C=C/[C@@H](O)[C@H](C)C[C@H](CC=O)[C@H](OC2O[C@H](C)[C@@H](O[C@H]3C[C@@](C)(O)[C@@H](OC(=O)CC)[C@H](C)O3)[C@H](N(C)C)[C@H]2O)[C@H]1OC (some centres undefined),,,,,,,,,,,,inactive,,,,,,,
COCCNc1nc(-c2ccccc2C(F)(F)F)nc2ccccc12,,-4.03,1.26 µM (active),5.96,15.8,> 46,> 46,inactive,,inactive,inactive,inactive,,,,inactive,,,
COc1cccc(-c2cncnc2NCc2cnc(C)cn2)c1,> 11.4,-11.3,12.6 µM (active),8.15,7.19,> 46,> 46,inactive,inactive,inactive,inactive,inactive,1.58 µM (active),,,,,,
CCNc1ncc2nc(-c3ccc(F)cc3)c(=O)n(CCC#N)c2n1,> 11.4,-13.4,0.631 µM (active),-10,16.7,> 9.22,> 46,inactive,,,,inactive,,,,,,,
CN(C)C(=O)c1ccc(-c2cncnc2NCCN2CCOCC2)cc1,> 11.4,-0.958,inactive,-6.2,0.853,> 46,> 46,inactive,inactive,inactive,inactive,inactive,,,,,inactive,inactive,
COCCNc1ccnc(-c2c(C)noc2C)n1,> 11.4,3.45,2.51 µM (active),9,5.3,> 46,> 46,inactive,inactive,inactive,inactive,inactive,,,,,inactive,inactive,
